Screening results deposited in PubChem BioAssay by National Center for Advancing Translational Sciences (NCATS).
LMNA splice mod – LMNA splicing modulation; Potency, µM (series often up to 46.1 µM), inactives show at the top dose ratio change, negative = inhibition, hits mostly inhibitors; AID 1487; 200,000 tested, 0.01% active; HeLa LMNA splicing GFP/RFP minigene ratio, 48 h; active = well fitted inhibition curve with a large enough effect in the signal ratio, with a control signal flat, not every such curve was filed as active; inconclusive = small, poorly fitted or top-dose-only effect, or effect the other way, or a change in a side signal; the % refers to the signal ratio; also: potency is read from the fitted curve at half-maximal effect
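S3 HeLa cells stably expressing lamin A-EGFP splicing minigene plus DsRed2, 600 cells/well, 48 h compound exposure at 37C. Laser-scanning cytometry; analysed as GFP (500-530 nm)/RFP (575-640 nm) total intensity ratio; 0.5% DMSO vehicle.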
HPGD inh – HPGD (human) dehydrogenase inhibition; Potency, µM, without a hit: top-dose activity change, negative = inhibition, hits mostly inhibitors; purified HPGD, NADH fluorescence kinetic, PGE2 substrate; 150,000 tested, 4.3% active; also: potency is read from the fitted curve at half-maximal effect
Target sequence (P15428 whole entry, looked up): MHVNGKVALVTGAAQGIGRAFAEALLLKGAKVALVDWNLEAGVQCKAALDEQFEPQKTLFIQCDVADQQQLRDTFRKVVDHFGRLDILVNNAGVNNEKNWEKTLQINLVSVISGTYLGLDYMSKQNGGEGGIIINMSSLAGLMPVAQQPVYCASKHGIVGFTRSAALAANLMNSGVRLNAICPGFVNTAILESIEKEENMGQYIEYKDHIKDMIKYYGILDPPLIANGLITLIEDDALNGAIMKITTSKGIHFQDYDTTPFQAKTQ
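20 nM HPGD preincubated 15 min at room temperature with compound in 50 mM Tris-HCl pH 8, 0.01% Tween 20. Started with 1 mM NAD+ and 30 uM prostaglandin E2; NADH fluorescence (360/450 nm) read 5 times over 30-s intervals, last minus first.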
12-hLO inh – blocks human 12-lipoxygenase activity; P18054; purified 12-hLO, xylenol orange hydroperoxide absorbance; Potency, µM (titrated, usually from 57.1 µM), without a hit: top-dose activity change, negative = inhibition, usual class: inhibitors; 150,000 tested, 0.12% active; AID 1452; active = well fitted inhibition curve with a large enough effect; inconclusive = small, poorly fitted or top-dose-only effect; also: potency is read from the fitted curve at half-maximal effect; nearly all actives have a fitted effect of over 55% in size
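Xylenol orange chromogenic assay: hydroperoxide from 12hLO oxidises Fe(II), giving red-shifted Fe(III)-XO absorbance. Conditions: 150 nM enzyme, 40 uM arachidonic acid, 25 mM Hepes pH 7.0, 0.01% Triton X-100, 30 min, room temperature.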
PNC assembly inh – inhibitors of perinucleolar compartment assembly; AID 2417; PC3M PTB-GFP, PNC prevalence imaging, 16 h; hits give low values; 140,000 tested, 3.1% active; activity change (PNC), negative = inhibition, % at 10 µM;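 active = readout at or below -70, meaning at least 70% loss of cells showing the perinucleolar compartment, a nuclear body marking cancer cells; inconclusive = readout between -30 and a set limit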;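 also: plate controls were DMSO wells for no effect and camptothecin positive control wells for full effect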
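Read-out is percentage of cells bearing a perinucleolar compartment, from automated 20x imaging of fixed, Hoechst-stained PC3M PTB-GFP cells. Cells were seeded 4 h, then exposed 16 h to compound (23 nl of library stock) in duplicate plates.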
ALDH1A1 inh – inhibitors of human aldehyde dehydrogenase 1A1. AID 1030. Purified ALDH1A1, NADH fluorescence, propionaldehyde substrate. Potency, µM (highest dose often 75.3 µM), for inactives: at the highest dose activity, negative = inhibition, actives largely listed as inhibitors. 220,000 tested, 7.3% active;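 also: potency is read from the fitted curve at half-maximal effect; plate controls were no enzyme wells and a reference inhibitor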
Active calls of the source: *; ? = inconclusive; nt = not tested or not shown; [ ] = dose if it differs, or a comment. Most compounds without a hit are left out; they make up all but 10% or so of the library. Unless noted, calls follow the shape of the dose curve; as a rule, active = well fitted inhibition curve with a large enough effect (not every such curve was filed as active); inconclusive = small, poorly fitted or top-dose-only effect, or another doubt; inactive = no such curve, though single readings can be large or run the other way. Unless noted, % is scaled to controls: 0 for no effect and ±100 for the full control effect.

SMILES | LMNA splice mod | HPGD inh | 12-hLO inh | PNC assembly inh | ALDH1A1 inh
O=C(/C=C/c1c(Cl)cccc1Cl)N1CCN(c2ncccn2)CC1 | -12% | ? | -12% | -26 | ?
CC(=O)NC(=S)Nc1sc2c(c1C(N)=O)CCC(C)C2 (configuration not stated) | -6%[46 µM] | nt | nt | nt | 8.9µM*
CCOC(=O)C1=C(N)Oc2ccc(Br)cc2C1C(C#N)C(=O)OCC (configuration not stated) | nt | nt | nt | nt | 16µM*
COC(=O)[C@@H](NC(=O)O[C@H]1C(=O)c2cc(OC)ccc2O[C@@H]1c1ccc(OC)c(Br)c1)C(C)C | nt | -16% | nt | nt | ?
CCCCc1nnc(SCCSc2nnc(CCCC)n2N)n1N | -8% | -12% | 4% | 8 | 18µM*
O=C(O)c1oc2ccc(Br)cc2c1-n1cccc1 | 11% | -24% | -2% | -13 | 13%
C=CCn1c(SCc2ccccc2)nc2scc(-c3ccc(C)o3)c2c1=O | -2% | -11% | 5% | 82 | ?
COc1ccc(Cc2nnc(NC(=O)C3CCCO3)s2)cc1 (configuration not stated) | -2% | -18% | -5% | -123* | ?
COc1cccc(C(=O)NC(=S)Nc2ccc3oc(=O)ccc3c2)c1 | -13% | nt | 0% | 85 | 1.4µM*
CCOCCCNC(=O)c1ccc(N2CCCC2)c(NS(=O)(=O)c2ccc(C)cc2)c1 | nt | nt | nt | nt | 7.9µM*
CC1(C)S[C@@H]2[C@H](NC(=O)C3(N)CCCCC3)C(=O)N2[C@@H]1C(=O)O | nt | -10% | -1%[11.4 µM] | nt | -9%[13.5 µM]
COc1ccc(C(=O)NC(=S)Nc2ccccc2N2CCOCC2)cc1[N+](=O)[O-] | ? | -13% | 6% | 29 | 7.1µM*
O=C(NC(=S)Nc1cc(S(=O)(=O)N2CCOCC2)ccc1O)c1ccco1 | nt | nt | nt | nt | 25µM*
CCC(NC(=O)Nn1cnnc1)(C(F)(F)F)C(F)(F)F | -6% | -17% | 1% | -100* | 2%
Nc1ccc(Oc2ccc3c(c2)C(=O)N(CC2CCCO2)C3=O)cc1 (configuration not stated) | nt | nt | nt | nt | 28µM*
Fc1cccc(NC(=S)NCc2ccccn2)c1 | -16% | ? | -5% | -91* | ?
CCN(CC)c1ccc(-c2nn3c(-c4n[nH]c5c4CCC5)nnc3s2)cc1 | ? | ? | -1% | -99* | ?
COC(=O)C(C(C)=O)C1=C/C(=N\S(=O)(=O)c2ccc(C)cc2)c2ccccc2C1=O (configuration not stated) | 10% | -20% | -4% | -7 | ?
CCN(CC)S(=O)(=O)c1nnc(NC(=O)COc2ccc(Cl)cc2)s1 | -15%[46 µM] | nt | nt | nt | nt
COC(=O)COc1cccc(NC(=O)c2cccs2)c1 | -4% | -15% | -2% | -118* | 9%
CC(C)NC[C@H]1CCc2cc(CO)c([N+](=O)[O-])cc2N1 | -15% | 0% | 0%[25.6 µM] | nt | 19%[20.9 µM]
COc1ccccc1CNC(=O)CSc1ccc(C)cc1 | -4% | 14µM* | -6% | ? | 1%
NCCCc1c(-c2ccccc2)nc(N)[nH]c1=O | nt | -11% | -1%[11.4 µM] | nt | 9%[13.5 µM]
COc1ccc(C2=NO[C@@H]3C(=O)N(c4cccc(C)c4C)C(=O)[C@H]23)cc1OC | 0% | 0% | -2% | 24 | 5%
CC1(C)S[C@@H]2[C@H](C(=O)O)N=C(Cc3ccccc3)N2[C@H]1C(=O)O | nt | -4% | -3%[11.4 µM] | nt | 0%[13.5 µM]
SMILES | LMNA splice mod | HPGD inh | 12-hLO inh | PNC assembly inh | ALDH1A1 inh
O=C1[C@@H]2[C@H](C(=O)N1O)[C@H]1C=C[C@@H]2C1 | 14% | -9% | 1% | 33 | 0.63µM*
COCCNC(=S)NNc1ccc(Cl)c(C(=O)O)c1 | nt | nt | nt | nt | 8.9µM*
N[C@@H](CCC(=O)N[C@H](CSN=O)C(=O)NCC(=O)O)C(=O)O | ? | -5% | nt | nt | -7%
CC(C)(C)c1ccc(-n2nc(C(N)=O)c(O)cc2=O)cc1 | nt | nt | nt | nt | -4%
O=C(Cc1ccccc1F)OCC(=O)N1CCN(C(=O)c2ccco2)CC1 | -20%[46 µM] | nt | nt | nt | ?
C/C(=N\S(=O)(=O)c1ccc(C)cc1)Nc1cc(C(C)C)c(O)cc1C | ? | -6% | -6% | ? | 2.8µM*
CCOC(=O)c1c(S(=O)(=O)NCC(=O)N(C)Cc2ccccc2)c(C)n(C)c1C | -24%[46 µM] | nt | nt | nt | nt
C/C=C/C1=Cc2ccccc2C(CC(=O)OC)N1C(=O)OC (configuration not stated) | 11%[9.22 µM] | -5% | 5%[11.4 µM] | nt | 0%[13.5 µM]
